# The supplement of paper PMC6897291
# Structures can show the parent of a compound that is named as a salt.
# What was measured:
# RIVA [1] = assay: growth inhibition by drug plus 177Lu-lilotomab satetraxetan (1 - RLU/untreated control) (fraction); higher = stronger inhibition; conditions: 177Lu-lilotomab satetraxetan 0.5 ug/ml
# Outline: (§1)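 RIVA or U-2932 cells, untreated or pretreated 18 h with a radiolabelled anti-CD37 antibody conjugate (~600 MBq/mg; 0.5 µg/ml RIVA, 1 µg/ml U-2932), were washed and seeded at 3,000 cells/well on plates pre-printed with the Selleck Cambridge Cancer Compound library. Doses were 10/100 nM (RIVA) or 10/1,000 nM (U-2932). RealTime-Glo luminescence was read daily from day 3 after 1 h at 37°C. Growth inhibition is 1 − RLU/mean of 48 untreated no-drug wells per plate.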
# U-2932 [2] = assay: growth inhibition by drug alone (1 - RLU/untreated control) (fraction); higher = stronger inhibition; conditions: 177Lu-lilotomab satetraxetan 0 ug/ml
# Outline: as §1
# RIVA [3] = assay: as above; conditions: 177Lu-lilotomab satetraxetan 0 ug/ml
# Outline: as §1
# U-2932 [4] = assay: growth inhibition by drug plus 177Lu-lilotomab satetraxetan (1 - RLU/untreated control) (fraction); higher = stronger inhibition; conditions: 177Lu-lilotomab satetraxetan 1 ug/ml
# Outline: as §1
SMILES,"growth inhibition by drug plus 177Lu-lilotomab satetraxetan (RIVA [1]; 100 nM, time (day): 5)","growth inhibition by drug plus 177Lu-lilotomab satetraxetan (RIVA [1]; 100 nM, time (day): 6)","growth inhibition by drug alone (U-2932 [2]; 10 nM, time (day): 3)","growth inhibition by drug alone (U-2932 [2]; 10 nM, time (day): 4)","growth inhibition by drug alone (U-2932 [2]; 10 nM, time (day): 5)","growth inhibition by drug alone (U-2932 [2]; 10 nM, time (day): 6)","growth inhibition by drug alone (U-2932 [2]; 1000 nM, time (day): 3)","growth inhibition by drug alone (U-2932 [2]; 1000 nM, time (day): 4)","growth inhibition by drug alone (U-2932 [2]; 1000 nM, time (day): 5)","growth inhibition by drug alone (U-2932 [2]; 1000 nM, time (day): 6)","growth inhibition by drug alone (RIVA [3]; 10 nM, time (day): 3)","growth inhibition by drug alone (RIVA [3]; 10 nM, time (day): 4)","growth inhibition by drug alone (RIVA [3]; 10 nM, time (day): 5)","growth inhibition by drug alone (RIVA [3]; 10 nM, time (day): 6)","growth inhibition by drug alone (RIVA [3]; 100 nM, time (day): 3)","growth inhibition by drug alone (RIVA [3]; 100 nM, time (day): 4)","growth inhibition by drug alone (RIVA [3]; 100 nM, time (day): 5)","growth inhibition by drug alone (RIVA [3]; 100 nM, time (day): 6)","growth inhibition by drug plus 177Lu-lilotomab satetraxetan (U-2932 [4]; 10 nM, time (day): 3)","growth inhibition by drug plus 177Lu-lilotomab satetraxetan (U-2932 [4]; 10 nM, time (day): 4)","growth inhibition by drug plus 177Lu-lilotomab satetraxetan (U-2932 [4]; 10 nM, time (day): 5)","growth inhibition by drug plus 177Lu-lilotomab satetraxetan (U-2932 [4]; 10 nM, time (day): 6)","growth inhibition by drug plus 177Lu-lilotomab satetraxetan (U-2932 [4]; 1000 nM, time (day): 3)","growth inhibition by drug plus 177Lu-lilotomab satetraxetan (U-2932 [4]; 1000 nM, time (day): 4)","growth inhibition by drug plus 177Lu-lilotomab satetraxetan (U-2932 [4]; 1000 nM, time (day): 5)","growth inhibition by drug plus 177Lu-lilotomab satetraxetan (U-2932 [4]; 1000 nM, time (day): 6)","growth inhibition by drug plus 177Lu-lilotomab satetraxetan (RIVA [1]; 10 nM, time (day): 3)","growth inhibition by drug plus 177Lu-lilotomab satetraxetan (RIVA [1]; 10 nM, time (day): 4)","growth inhibition by drug plus 177Lu-lilotomab satetraxetan (RIVA [1]; 10 nM, time (day): 5)","growth inhibition by drug plus 177Lu-lilotomab satetraxetan (RIVA [1]; 10 nM, time (day): 6)","growth inhibition by drug plus 177Lu-lilotomab satetraxetan (RIVA [1]; 100 nM, time (day): 3)","growth inhibition by drug plus 177Lu-lilotomab satetraxetan (RIVA [1]; 100 nM, time (day): 4)"
CCN(CC)CCNC(=O)c1c(C)[nH]c(/C=C2\C(=O)Nc3ccc(F)cc32)c1C [Sunitinib Malate (Sutent)],0.387,0.364,–,–,–,–,–,–,–,–,–,–,–,–,–,–,–,–,–,–,–,–,–,–,–,–,–,–,–,–,–,–
CC(C)OC(=O)C1=CN(C(=O)c2ccc(F)c(F)c2)CC(C)(C)c2c1[nH]c1ccccc21,0.608,0.597,0.0404,-0.0052,-0.0866,-0.191,-0.0177,-0.00403,-0.0481,-0.039,0.0268,0.00242,0.00693,-0.0298,-0.161,-0.106,-0.145,-0.234,0.0558,0.102,0.14,0.204,0.038,0.085,0.0862,0.162,0.587,0.594,0.614,0.598,0.546,0.595
Cc1nn(-c2ccccc2)c(C)c1C=NN1CCN(Cc2ccccc2)CC1,0.397,0.389,0.0133,0.025,0.0751,0.189,-0.168,-0.0669,-0.0956,-0.16,-0.144,-0.164,-0.201,-0.467,-0.163,-0.151,-0.201,-0.307,-0.0548,-0.0219,0.00875,0.104,-0.251,-0.05,-0.0247,-0.0474,0.275,0.414,0.437,0.459,0.295,0.4
Cc1cc(Nc2cc(N3CCN(C)CC3)nc(/C=C/c3ccccc3)n2)n[nH]1,0.36,0.357,-0.0691,-0.0558,-0.0606,-0.0133,0.102,0.0113,0.0189,0.221,-0.27,-0.286,-0.318,-0.447,-0.354,-0.347,-0.369,-0.539,-0.149,-0.0973,-0.0755,-0.0149,0.048,0.00467,0.0776,0.323,0.336,0.485,0.509,0.521,0.23,0.353
N#Cc1ccc(NC(=O)Nc2ccccc2Br)c2n[nH]nc12,0.544,0.542,0.122,0.0624,-0.115,-0.0627,0.0674,0.0714,-0.0804,-0.0945,-0.0525,0.00855,-0.101,-0.43,-0.383,-0.198,-0.264,-0.513,0.0243,0.065,0.134,0.142,0.0797,0.0995,0.138,0.218,0.534,0.601,0.605,0.619,0.463,0.528
CCc1cncnc1N1CCN(Cc2nc3ccc(C(F)(F)F)cc3[nH]2)CC1,0.542,0.514,0.0983,0.0884,-0.0751,-0.108,0.0626,0.102,0.0246,-0.253,0.00505,-0.0231,-0.0829,-0.347,-0.0601,-0.0865,-0.0867,-0.192,0.00491,0.0254,0.0426,0.0627,-0.00879,0.086,0.0686,0.0567,0.505,0.583,0.59,0.587,0.49,0.55
CO[C@H]1C[C@@H]2CC[C@@H](C)[C@@](O)(O2)C(=O)C(=O)N2CCCC[C@H]2C(=O)O[C@H]([C@H](C)C[C@@H]2CC[C@@H](OCCO)[C@H](OC)C2)CC(=O)[C@H](C)/C=C(\C)[C@@H](O)[C@@H](OC)C(=O)[C@H](C)C[C@H](C)/C=C/C=C/C=C/1C [Everolimus (RAD001)],0.876,0.873,0.744,0.686,0.591,0.52,0.743,0.728,0.667,0.605,0.776,0.768,0.744,0.653,0.811,0.826,0.827,0.801,0.69,0.625,0.558,0.538,0.719,0.729,0.706,0.702,0.821,0.838,0.833,0.788,0.833,0.865
COC(=O)Nc1nc2cc(C(=O)c3cccs3)ccc2[nH]1 [Nocodazole],0.974,0.979,0.162,0.111,0.0124,-0.0733,0.959,0.967,0.972,0.977,-0.0176,-0.0388,-0.162,-0.595,0.948,0.956,0.957,0.953,0.00977,0.0511,0.0524,0.13,0.971,0.978,0.982,0.984,0.402,0.532,0.541,0.547,0.956,0.968
Cc1csc(-c2nnc(Nc3ccc(Oc4ncccc4-c4ccnc(N)n4)cc3)c3ccccc23)c1,0.581,0.676,0.0562,-0.00651,0.0489,0.269,0.102,0.112,0.103,0.252,0.0279,-0.0253,0.0704,0.206,-0.211,-0.208,-0.145,-0.0126,0.0788,0.121,0.207,0.449,0.271,0.306,0.344,0.538,0.482,0.52,0.572,0.659,0.496,0.552
COc1cc([C@@H]2c3cc4c(cc3[C@@H](O[C@@H]3O[C@@H]5CO[C@@H](C)O[C@H]5[C@H](O)[C@H]3O)[C@H]3COC(=O)[C@H]23)OCO4)cc(OC)c1O [Etoposide (VP-16)],0.816,0.845,-0.0657,-0.0505,-0.0531,-0.0136,0.738,0.843,0.913,0.949,-0.26,-0.276,-0.302,-0.423,-0.0322,0.0869,0.148,0.202,-0.108,-0.0574,-0.0473,0.0279,0.823,0.901,0.945,0.969,0.345,0.51,0.549,0.556,0.681,0.776
C#Cc1cccc(Nc2ncnc3cc(OCCOC)c(OCCOC)cc23)c1 [Erlotinib HCl],0.788,0.724,0.33,0.251,0.131,0.0458,0.731,0.715,0.655,0.621,0.349,0.233,0.131,-0.221,0.656,0.642,0.6,0.46,0.195,0.2,0.208,0.267,0.712,0.704,0.691,0.685,0.595,0.534,0.536,0.524,0.791,0.81
OCCn1cc(-c2cnc3nnn(Cc4ccc5ncccc5c4)c3n2)cn1,0.467,0.46,0.0403,0.00489,-0.0584,-0.156,-0.178,-0.0659,-0.175,-0.214,0.0383,0.00592,-0.0414,-0.165,-0.319,-0.278,-0.299,-0.402,-0.0346,0.043,0.0857,0.105,0.0296,0.08,0.0788,0.176,0.521,0.575,0.599,0.603,0.384,0.474
CNC(=O)c1cc(COc2nnc(Nc3ccc(Cl)cc3)c3ccoc23)ccn1 [Telatinib (BAY 57-9352)],0.413,0.391,-0.0124,0.00544,-0.0774,-0.272,-0.0825,-0.0325,-0.0739,-0.229,-0.0398,-0.0876,-0.128,-0.281,-0.214,-0.207,-0.212,-0.315,-0.0402,-0.000867,0.00308,0.0503,-0.145,-0.0474,-0.0515,0.00564,0.351,0.487,0.503,0.502,0.316,0.416
C=C1/C(=C\C=C2/CCC[C@]3(C)[C@@H]([C@H](C)/C=C/[C@H](C)C(C)C)CC[C@@H]23)C[C@@H](O)C[C@@H]1O [Doxercalciferol (Hectorol)],–,–,0.174,0.125,0.0899,0.0598,0.106,0.132,0.147,0.128,0.187,0.183,0.177,0.0541,0.0648,0.127,0.103,0.0636,0.15,0.183,0.229,0.36,0.0716,0.176,0.182,0.287,0.484,0.601,0.615,0.639,0.47,0.55
